Screening data as filed in PubChem BioAssay.
PfHsp40 yeast: compounds rescuing yeast from Plasmodium falciparum HSP40 toxicity; S. cerevisiae expressing PfHsp40, growth rescue, ATP luminescence; growth rescue, % at 12.5 µM; 0.68% of 340,000 active; in the data active = growth rescue above about 28%, passing the limit was not always enough;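 note: yeast W303a lacking pdr1 and pdr3 grown in galactose medium; growth measured after three days at 30 °C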
Mtb bLac sens: beta-lactam sensitization of Mtb H37Rv. 0.27% of 330,000 active. inhibition, % at 25 µM. AID 434955. M. tuberculosis H37Rv growth with meropenem, percent inhibition; call rule not given here;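 note: growth measured after seven days incubation then overnight dye step; 0% = bacteria only wells and 100% = bacteria with antibiotic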
RecA intein inh: blocks M. tuberculosis RecA intein splicing. cell-free RecA intein splicing, fluorescence. inhibition, % (concentration not given with the values). AID 2221. 0.75% of 290,000 active; in the data active = inhibition above about 30%;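 note: 0% = vehicle wells and 100% = reference inhibitor control wells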
Target sequence (P9WHJ3 whole entry, looked up): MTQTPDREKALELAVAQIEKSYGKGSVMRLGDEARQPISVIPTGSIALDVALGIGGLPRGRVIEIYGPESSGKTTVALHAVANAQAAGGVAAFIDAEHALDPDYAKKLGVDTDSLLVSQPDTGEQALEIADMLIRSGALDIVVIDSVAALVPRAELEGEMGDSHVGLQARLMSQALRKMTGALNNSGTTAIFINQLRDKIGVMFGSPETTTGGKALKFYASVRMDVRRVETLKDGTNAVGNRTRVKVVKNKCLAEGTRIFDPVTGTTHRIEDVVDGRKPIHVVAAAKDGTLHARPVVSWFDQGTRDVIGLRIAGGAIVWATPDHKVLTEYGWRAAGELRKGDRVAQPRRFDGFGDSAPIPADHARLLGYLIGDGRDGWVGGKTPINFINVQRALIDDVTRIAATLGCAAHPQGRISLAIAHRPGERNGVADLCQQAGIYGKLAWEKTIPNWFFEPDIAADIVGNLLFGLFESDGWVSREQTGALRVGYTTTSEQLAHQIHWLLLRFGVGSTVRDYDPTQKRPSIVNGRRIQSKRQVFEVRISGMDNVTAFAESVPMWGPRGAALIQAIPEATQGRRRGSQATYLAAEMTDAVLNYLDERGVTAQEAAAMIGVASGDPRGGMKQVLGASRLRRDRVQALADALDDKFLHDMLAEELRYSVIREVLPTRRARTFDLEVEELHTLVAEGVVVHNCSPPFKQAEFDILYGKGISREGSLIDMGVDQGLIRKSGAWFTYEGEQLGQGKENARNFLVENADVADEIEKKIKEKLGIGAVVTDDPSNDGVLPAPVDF
Mtb hypoxia rep: Mtb hypoxia fluorescent reporter inhibition; M. tuberculosis hypoxia-regulated fluorescent reporter, fluorescence; fluorescence inhibition, % (test concentration not listed); 0.1% of 300,000 active; in the data active = fluorescence inhibition mostly above about 23%, no sharp cut-off; inactive = mostly below about 17%
CCHF vOTU inh-1: CCHFV vOTU protease inhibition; Pep-AMC fluorescence; inhibition, % at 11.5 µM; 0.55% of 370,000 active; note: 0% = vehicle wells with enzyme and 100% = no enzyme wells
CCHF vOTU inh-2: CCHFV vOTU protease inhibition, confirmation; shares compounds with CCHF vOTU inh-1; Recombinant CCHFV vOTU, Pep-AMC fluorescence; inhibition, % at 11.5 µM; 17% of 1,900 active
Active calls of the source: *. Compounds with a hit are over-represented: about 1.7% of the library has one in this group of screens. Cut-off read from the data, not from the text of the source, unless noted: active = inhibition above about 30%; inactive = the rest.

What do the screens show for `Cc1[nH]oc(=O)c1N=Nc1c(Cl)cccc1Cl`?
PfHsp40 yeast: 20; Mtb bLac sens: 68; RecA intein inh: -2; Mtb hypoxia rep: 7; CCHF vOTU inh-1: 36*; CCHF vOTU inh-2: -4

How did CCN1/C(=C/C=C/c2oc3ccc(-c4ccccc4)cc3[n+]2CC)Oc2ccc(-c3ccccc3)cc21 do in these assays?
PfHsp40 yeast: 129*; Mtb bLac sens: 95; RecA intein inh: -8; Mtb hypoxia rep: -194; CCHF vOTU inh-1: 37*; CCHF vOTU inh-2: 18

Results for COC(=O)[C@]12CCCCC=C1N(Cc1ccc(Cl)cc1Cl)C(=O)[C@H](CC(=O)NCCCCc1ccccc1)C2 ?
CCHF vOTU inh-1: 33*; CCHF vOTU inh-2: -14

Results for CCN(CC(=O)Nc1ccccc1C(F)(F)F)CC(=O)c1[nH]c(C)c(C(C)=O)c1C ?
CCHF vOTU inh-1: 38*; CCHF vOTU inh-2: -17

How did CCCCC1C2=C3C(CC(C(=O)OC)=CC(C(=O)OC)C3C(C)(C)C2=O)n2c(=O)n(-c3ccccc3)c(=O)n21 (stereo unspecified) do in these assays?
Mtb hypoxia rep: 1

Results for O=c1c(C=NCc2cccnc2)c(C(F)(F)F)[nH]n1-c1nc2ccccc2s1 ?
PfHsp40 yeast: 0; Mtb bLac sens: 1; RecA intein inh: 1; Mtb hypoxia rep: 14; CCHF vOTU inh-1: 30*; CCHF vOTU inh-2: -5

What do the screens show for `CC(=O)C1C(=O)c2c(cccc2[N+](=O)[O-])C1=Nc1ccccc1C` (stereo unspecified)?
Mtb bLac sens: 10; RecA intein inh: -4; Mtb hypoxia rep: 3; CCHF vOTU inh-1: -12

What do the screens show for `COc1ccc(CNS(=O)(=O)CCNC(=O)c2ccc(OC)cc2)cc1`?
PfHsp40 yeast: -1; Mtb bLac sens: -3; RecA intein inh: -1; Mtb hypoxia rep: -9; CCHF vOTU inh-1: 31*; CCHF vOTU inh-2: -14

What do the screens show for `CCCC[n+]1ccn(C2=C([O-])c3ccccc3C(=O)/C2=N\S(=O)(=O)c2ccccc2)c1`?
PfHsp40 yeast: 0; Mtb bLac sens: 12; RecA intein inh: 4; Mtb hypoxia rep: 19; CCHF vOTU inh-1: 58*; CCHF vOTU inh-2: 54*

What do the screens show for `OCC1OC(C(N=Nc2ccccc2)=NNc2ccccc2)C(O)C1O` (stereo unspecified)?
CCHF vOTU inh-1: 31*; CCHF vOTU inh-2: -16

How did COC(=O)CC1OCC=C2CN3CCC45C6=CC(=O)C(=O)C([N+](=O)[O-])=C6NC4C1C2CC35 (stereo unspecified) do in these assays?
CCHF vOTU inh-1: 64*; CCHF vOTU inh-2: 23

Results for CC(O)C(=O)NN=Cc1cccc(Cl)c1Cl (stereo unspecified) ?
Mtb hypoxia rep: 8

How did Cc1ccc(NC(=O)C(C)N=C2NS(=O)(=O)c3ccccc32)cc1 (stereo unspecified) do in these assays?
PfHsp40 yeast: -1; Mtb bLac sens: -8; RecA intein inh: 0; Mtb hypoxia rep: 5; CCHF vOTU inh-1: -15

Results for O=C(Nc1c(-c2ccc3c(c2)OCO3)[nH][nH]c1=O)c1cccc(C(F)(F)F)c1 ?
CCHF vOTU inh-1: 34*; CCHF vOTU inh-2: -9

Results for O=c1[nH]n2c(=O)c3c([nH]c2c1N=Nc1cccc(C(F)(F)F)c1)CCCC3 ?
PfHsp40 yeast: 0; Mtb bLac sens: 74; RecA intein inh: 12; Mtb hypoxia rep: 6; CCHF vOTU inh-1: 44*; CCHF vOTU inh-2: 13

How did Cc1noc(C)c1NC(=O)N(C)CC1Oc2c(NC(=O)Nc3ccc4c(c3)OCO4)cccc2C(=O)N(C(C)CO)CC1C (stereo unspecified) do in these assays?
Mtb hypoxia rep: 18

What do the screens show for `O=C(Nc1c(-c2ccccc2)[nH][nH]c1=O)c1ccc(-c2ccccc2)cc1`?
CCHF vOTU inh-1: -4

How did CC(C)(O)C=CC[C@](C)(O)C1CC[C@]2(C)C1C(OC1OC(CO)C(O)C(O)C1O)CC1[C@@]3(C)CCC(O)C(C)(C)C3C(O)C[C@]12C (stereo partly specified) do in these assays?
Mtb hypoxia rep: 2

How did CCCCCCCCCCCCCCCC[N+](C)(C)Cc1ccc(F)cc1 do in these assays?
PfHsp40 yeast: -2; CCHF vOTU inh-1: 56*; CCHF vOTU inh-2: 57*

What do the screens show for `COc1ccc(OCC(=O)Nc2ccc(S(=O)(=O)Nc3cc(C)on3)cc2)cc1`?
PfHsp40 yeast: 2; Mtb bLac sens: 8; RecA intein inh: 3; Mtb hypoxia rep: 7; CCHF vOTU inh-1: 2

Results for O=C1C(=Cc2ccco2)N=C(N2CCCCC2)N1c1ccccc1 ?
Mtb hypoxia rep: 3
